Results from PubChem BioAssay (NCATS).
Several values for one entry are separate records, joined by “and”; a condition that tells them apart may be missing. Equal entries are not always repeated. A number with no mark means an inactive call. Inconclusive results are not listed. Activity calls are given as the source filed them.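 The calls were made as follows, unless noted: active = compounds whose dose series gives a full or clear partial fitted curve of increased nuclear translocation; inconclusive = weak partial curve or effect only at the top dose; inactive = no dose-dependent translocation response.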

Columns and labels:
[1] = Stat Signaling Pathway (AID 446; active = well fitted curve in either direction with a large enough effect, not every such curve was filed as active;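 also: ME-180 cervical cancer cells given 40 pM IL-6 alongside compound; SIE-controlled beta-lactamase reporter measured as 460/530 nm FRET emission ratio; % is scaled to controls: 0 for no effect and ±100 for the full control effect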); settings: ME-180 SIE beta-lactamase reporter, IL-6 stimulated, 5 h
Outline: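 ME-180 cells carrying a SIE-driven beta-lactamase reporter are stimulated with 40 pM IL-6 for 5 h at 37C in the presence of compound. The 460/530 nm FRET substrate ratio is read after 2.5 h at RT. Data are normalised to 300 pM IL-6 and to 125 nM JAK inhibitor controls.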

[2] = molecular target: Glucocorticoid receptor (Homo sapiens) (UniProt P04150); assay: GR-GFP Redistribution (AID 450); settings: U2OS GR-GFP nuclear translocation, laser cytometry, 2 h; also: potency is read from the fitted curve at half-maximal effect
Sequence of Glucocorticoid receptor (Homo sapiens) (P04150 whole entry, looked up, the tested form may be a part): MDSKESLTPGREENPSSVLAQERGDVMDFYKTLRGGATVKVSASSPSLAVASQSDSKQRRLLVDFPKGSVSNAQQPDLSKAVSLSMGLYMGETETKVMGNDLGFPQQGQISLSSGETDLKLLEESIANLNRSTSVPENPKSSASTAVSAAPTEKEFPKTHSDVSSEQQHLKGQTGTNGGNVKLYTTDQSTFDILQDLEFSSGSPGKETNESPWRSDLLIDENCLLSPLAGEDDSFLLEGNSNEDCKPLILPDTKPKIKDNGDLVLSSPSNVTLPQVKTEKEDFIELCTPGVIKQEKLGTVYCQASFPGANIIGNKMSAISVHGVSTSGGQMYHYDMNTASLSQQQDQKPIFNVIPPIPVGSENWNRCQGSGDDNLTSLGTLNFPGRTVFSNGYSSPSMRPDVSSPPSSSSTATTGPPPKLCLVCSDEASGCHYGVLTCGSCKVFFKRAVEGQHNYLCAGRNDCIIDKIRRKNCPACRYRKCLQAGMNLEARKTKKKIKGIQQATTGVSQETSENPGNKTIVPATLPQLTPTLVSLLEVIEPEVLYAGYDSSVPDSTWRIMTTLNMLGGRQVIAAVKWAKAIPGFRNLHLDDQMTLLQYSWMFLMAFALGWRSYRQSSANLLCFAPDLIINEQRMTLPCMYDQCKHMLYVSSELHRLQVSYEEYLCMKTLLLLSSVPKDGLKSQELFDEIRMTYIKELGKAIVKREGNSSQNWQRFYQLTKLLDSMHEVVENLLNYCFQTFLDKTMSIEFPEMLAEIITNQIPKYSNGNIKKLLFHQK

[3] = molecular target: Glucocorticoid receptor (Homo sapiens) (UniProt P04150); assay: GR-EFC Redistribution (AID 451; calls by dose curve; also: potency is read from the fitted curve at half-maximal effect); settings: CHO-K1 GR-EFC translocation, beta-gal luminescence, 2 h
Outline: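 CHO-K1 cells expressing nuclear EA and GR-ED fragments of b-gal; compounds titrated up to 46 uM final, 2 h at 37 C. GR nuclear translocation read as complemented b-gal luminescence after 1 h RT detection.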

[4] = molecular target: 3',5'-cyclic-AMP phosphodiesterase 4B (Homo sapiens) (UniProt Q07343); assay: qHTS Assay for Inhibitors of PDE-IV (AID 607; active = well fitted activation curve with a large enough effect in the main read-out, with a control signal flat, not every such curve was filed as active; also: % of control where 0% means no effect); settings: HEK293 ACTOne CNG channel cells, membrane potential fluorescence; series mostly up to 22.9 µM
Sequence of 3',5'-cyclic-AMP phosphodiesterase 4B (Homo sapiens) (Q07343 whole entry, looked up): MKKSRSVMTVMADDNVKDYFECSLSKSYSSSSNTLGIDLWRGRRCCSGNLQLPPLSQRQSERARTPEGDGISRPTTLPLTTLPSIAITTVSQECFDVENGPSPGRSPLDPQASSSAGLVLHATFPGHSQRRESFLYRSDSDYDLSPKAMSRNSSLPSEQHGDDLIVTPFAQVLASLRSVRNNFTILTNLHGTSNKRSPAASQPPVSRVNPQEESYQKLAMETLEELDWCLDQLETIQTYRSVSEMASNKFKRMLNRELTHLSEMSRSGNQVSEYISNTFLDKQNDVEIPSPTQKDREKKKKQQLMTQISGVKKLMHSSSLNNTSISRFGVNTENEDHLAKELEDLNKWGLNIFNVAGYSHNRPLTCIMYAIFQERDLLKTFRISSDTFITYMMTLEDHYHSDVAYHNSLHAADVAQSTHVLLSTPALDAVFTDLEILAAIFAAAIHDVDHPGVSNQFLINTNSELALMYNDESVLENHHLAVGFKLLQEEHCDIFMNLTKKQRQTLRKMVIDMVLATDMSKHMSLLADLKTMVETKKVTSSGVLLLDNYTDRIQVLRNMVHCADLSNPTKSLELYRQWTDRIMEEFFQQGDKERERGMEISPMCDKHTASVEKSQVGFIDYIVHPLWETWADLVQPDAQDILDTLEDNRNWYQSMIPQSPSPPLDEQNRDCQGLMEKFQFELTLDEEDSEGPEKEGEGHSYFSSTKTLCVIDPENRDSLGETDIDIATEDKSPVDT
Outline: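 HEK293 ACTOne cells with CNG channel (1000/well), endogenous PDE4; membrane potential dye, compounds up to 22.9 uM final. Fluorescence Ex 535/Em 590; RO 20-1724 (100 uM final) as reference.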

[5] = molecular target: Mitogen-activated protein kinase 10 (Mus musculus) (UniProt Q61831); assay: JNK3 AlphaScreen Assay (AID 530; active = well fitted curve in either direction with a large enough effect, not every such curve was filed as active;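 also: kinase came from lysate of stimulated human HepG2 cells; signal reports phosphorylation of biotinylated GST-cJun 1-79 at Ser73 with 10 µM ATP; % is scaled to controls: 0 for no effect and ±100 for the full control effect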); settings: JNK3 lysate, c-Jun phosphorylation; series mostly up to 57.1 µM
Outline: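 qHTS format: compounds tested as titrations against IL-1beta/TNF-alpha-activated HepG2 lysate JNK3 with biotin-GST-cJun substrate and 10 uM ATP at room temperature. Loss of anti-phospho-cJun AlphaScreen signal indicates inhibition.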

Structure (SMILES)	activity, negative = inhibition ([1]; at 17.2 µM (top of the series))	Potency [2]	activity, negative = inhibition ([1]; at 38 µM (top of the series))	Potency [3]	outcome [4]	Potency [5]
COc1ccc(/C=C/C(=O)Nc2ccccc2C(=O)O)cc1OC	-24.7%	> 20.6 µM	–	–	–	–
N#C/C(=C\c1c[nH]c2ccccc12)C(=O)c1ccc(O)c(O)c1	–	> 46 µM	-11%	> 46 µM	inactive	–
CC(C)Cc1ccc([C@H](C)C(=O)O)cc1	-0.514%	> 46 µM and > 20.6 µM	-0.822% and 26.9%	> 46 µM and > 20.6 µM	inactive	inactive
NCCCCCCCCCCN	–	> 46 µM	-2.37%	> 46 µM	inactive	–
CN(C)c1nc(N)c(C(=O)N=C(N)N)nc1Cl	–	> 46 µM	19%	> 46 µM	inactive	–
Fc1ccc(C(OCCCc2cnc[nH]2)c2ccc(F)cc2)cc1	–	> 46 µM	27.8%	> 46 µM	inactive	inactive
CC1(C)CCC=[N+]1[O-]	–	> 46 µM	4.29%	> 46 µM	inactive	inactive
Nc1ccc(C(=O)O)c(O)c1	7.35% and -0.89%	> 20.6 µM	–	–	–	–
Clc1ccc(N2CCN(Cc3c[nH]c4ncccc34)CC2)cc1	–	> 46 µM	-44.5%	> 46 µM	inactive	–
CC(C)(C=O)Cc1cc(C(C)(C)C)c(O)c(C(C)(C)C)c1	–	> 46 µM	-12.1%	> 46 µM	inactive	–
C[N+]1(C)CCC(OC(=O)C(c2ccccc2)c2ccccc2)CC1	–	> 46 µM	22.3%	> 46 µM	inactive	inactive
O=C(Nc1cccc(C(=O)Nc2ccc(S(=O)(=O)O)c3cc(S(=O)(=O)O)cc(S(=O)(=O)O)c23)c1)Nc1cccc(C(=O)Nc2ccc(S(=O)(=O)O)c3cc(S(=O)(=O)O)cc(S(=O)(=O)O)c23)c1	–	> 46 µM	-0.505%	> 46 µM	inactive	–
O=c1[nH]c2cc([N+](=O)[O-])c([N+](=O)[O-])cc2[nH]c1=O	–	> 46 µM	21%	> 46 µM	inactive	–
Ic1ccc(N2CCN(Cc3c[nH]c4ncccc34)CC2)cc1	–	> 46 µM	-23%	> 46 µM	inactive	–
O=C1C(SCCO)=C(SCCO)C(=O)c2ccccc21	–	> 46 µM	134% (active)	> 46 µM	inactive	–
O=C(O)c1cc(=O)c2c(Cl)cc(Cl)cc2[nH]1	–	> 46 µM	15.7%	> 46 µM	inactive	–
NC(N)=NC(=O)c1nc(Cl)c(N2CCCCCC2)nc1N	–	> 46 µM	1%	> 46 µM	inactive	–
